Binding signal data for one sequence are collected here from PMC7862700, “An all-to-all approach to the identification of sequence-specific readers for epigenetic DNA modifications on cytosine”.

Holding throughout (experiment): DAPPL (digital affinity profiling via proximity ligation, sequencing); 10 mM Tris-HCl pH 7.5, 50 mM NaCl, 1 mM DTT, 4% glycerol, room temperature, 30 min; GST-TFs on glutathione beads, 16-mer random dsDNA library, 0.1% formaldehyde crosslink after washing; high values mean tight binding
One test has as its target T1, FEV (Homo sapiens, UniProt Q99581 1-238).
T1 sequence: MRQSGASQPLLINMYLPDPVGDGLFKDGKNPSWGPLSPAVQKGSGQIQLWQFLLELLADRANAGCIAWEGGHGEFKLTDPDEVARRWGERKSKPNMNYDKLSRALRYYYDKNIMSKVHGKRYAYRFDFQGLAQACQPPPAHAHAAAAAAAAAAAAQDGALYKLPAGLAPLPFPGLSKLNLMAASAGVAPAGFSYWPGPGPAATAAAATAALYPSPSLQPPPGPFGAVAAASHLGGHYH
As to conditions: protein: recombinant; tags: N-terminal GST; dsDNA, one strand shown. The gist of the method:
(§1)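 Binding signal is each hexamer's read frequency for a factor divided by its frequency in the tag-only sample. The factors were GST-fused human transcription factors from yeast, captured on glutathione beads, DNA-barcoded and pooled with that sample. Pools were incubated with 200 nmole of a random double-stranded 16-mer DNA library in Tris/NaCl/DTT/glycerol buffer at room temperature for 30 min, then washed, crosslinked with 0.1% formaldehyde, proximity-ligated with BsaI/T4 ligase (1 h, 37 °C), PCR-amplified and sequenced on an Illumina NextSeq500.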

Another test deals with ETV5 (Homo sapiens, UniProt P41161 1-510). As to conditions: protein: recombinant; tags: N-terminal GST; dsDNA, one strand shown. The gist of the method: as §1
ETV5, sequence (P41161 whole entry): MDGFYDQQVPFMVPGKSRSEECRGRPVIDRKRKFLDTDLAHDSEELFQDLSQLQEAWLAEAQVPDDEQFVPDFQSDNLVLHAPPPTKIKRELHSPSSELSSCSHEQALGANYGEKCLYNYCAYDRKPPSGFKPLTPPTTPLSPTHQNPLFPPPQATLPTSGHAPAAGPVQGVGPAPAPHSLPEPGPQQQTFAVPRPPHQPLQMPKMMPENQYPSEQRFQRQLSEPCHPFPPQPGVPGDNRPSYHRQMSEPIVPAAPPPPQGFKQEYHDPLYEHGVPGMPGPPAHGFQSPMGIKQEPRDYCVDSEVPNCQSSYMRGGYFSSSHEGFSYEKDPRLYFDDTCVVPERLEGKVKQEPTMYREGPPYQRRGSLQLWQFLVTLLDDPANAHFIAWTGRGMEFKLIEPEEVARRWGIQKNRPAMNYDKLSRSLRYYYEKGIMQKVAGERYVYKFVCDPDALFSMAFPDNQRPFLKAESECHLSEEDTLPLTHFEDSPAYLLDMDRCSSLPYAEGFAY
The target of the next test is HSF1 (Homo sapiens, UniProt Q00613 1-529). As to conditions: protein: recombinant; tags: N-terminal GST; chain copies: 3; dsDNA, one strand shown. The essentials: as §1
HSF1, sequence (Q00613 whole entry): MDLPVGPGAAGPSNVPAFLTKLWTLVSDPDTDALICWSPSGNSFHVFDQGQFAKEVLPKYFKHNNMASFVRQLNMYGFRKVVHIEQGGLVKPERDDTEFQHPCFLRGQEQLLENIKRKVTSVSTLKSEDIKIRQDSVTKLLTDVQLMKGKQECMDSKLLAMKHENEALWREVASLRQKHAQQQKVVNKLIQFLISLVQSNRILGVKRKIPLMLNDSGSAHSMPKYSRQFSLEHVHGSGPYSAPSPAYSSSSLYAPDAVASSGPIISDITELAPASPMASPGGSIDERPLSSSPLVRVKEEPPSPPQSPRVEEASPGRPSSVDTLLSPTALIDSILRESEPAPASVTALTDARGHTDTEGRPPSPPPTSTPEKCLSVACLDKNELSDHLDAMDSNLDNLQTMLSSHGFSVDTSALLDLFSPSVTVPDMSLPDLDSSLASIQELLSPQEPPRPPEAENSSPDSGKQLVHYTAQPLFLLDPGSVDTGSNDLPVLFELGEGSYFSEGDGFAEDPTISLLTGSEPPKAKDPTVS
A further test addresses T2, SPIC (Homo sapiens, UniProt Q8N5J4 1-248).
T2 sequence: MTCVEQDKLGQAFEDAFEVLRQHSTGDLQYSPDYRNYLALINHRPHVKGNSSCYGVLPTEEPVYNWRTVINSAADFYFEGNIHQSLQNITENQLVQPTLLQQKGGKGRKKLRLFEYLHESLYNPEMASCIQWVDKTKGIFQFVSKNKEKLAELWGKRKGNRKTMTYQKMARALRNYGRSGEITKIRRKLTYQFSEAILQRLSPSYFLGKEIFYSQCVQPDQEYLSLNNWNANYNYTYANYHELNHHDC
The settings on record: protein: recombinant; tags: N-terminal GST; dsDNA, one strand shown. The essentials: as §1

Another test concerns the target ELF4 (Homo sapiens, UniProt Q99607 1-663). As to conditions: protein: recombinant; tags: N-terminal GST; dsDNA, one strand shown. The gist of the method:
as §1

In another test the target is T3, ELK4 (Homo sapiens, UniProt P28324-2 1-405).
T3 sequence: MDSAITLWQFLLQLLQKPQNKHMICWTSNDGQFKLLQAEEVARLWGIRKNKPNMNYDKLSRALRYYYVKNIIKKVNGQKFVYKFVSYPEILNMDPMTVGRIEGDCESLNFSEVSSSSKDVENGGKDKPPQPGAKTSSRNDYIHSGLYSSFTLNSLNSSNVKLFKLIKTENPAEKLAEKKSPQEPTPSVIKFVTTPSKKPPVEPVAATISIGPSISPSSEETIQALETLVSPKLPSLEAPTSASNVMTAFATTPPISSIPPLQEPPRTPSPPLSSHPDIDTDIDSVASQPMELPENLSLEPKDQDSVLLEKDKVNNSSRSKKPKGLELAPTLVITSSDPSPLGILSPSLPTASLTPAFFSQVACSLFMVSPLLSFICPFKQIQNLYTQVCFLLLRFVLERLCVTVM
The settings on record: protein: recombinant; tags: N-terminal GST; dsDNA, one strand shown. The gist of the method: as §1

A further test deals with T4, ETV2 (Homo sapiens, UniProt O00321 1-342).
T4 sequence: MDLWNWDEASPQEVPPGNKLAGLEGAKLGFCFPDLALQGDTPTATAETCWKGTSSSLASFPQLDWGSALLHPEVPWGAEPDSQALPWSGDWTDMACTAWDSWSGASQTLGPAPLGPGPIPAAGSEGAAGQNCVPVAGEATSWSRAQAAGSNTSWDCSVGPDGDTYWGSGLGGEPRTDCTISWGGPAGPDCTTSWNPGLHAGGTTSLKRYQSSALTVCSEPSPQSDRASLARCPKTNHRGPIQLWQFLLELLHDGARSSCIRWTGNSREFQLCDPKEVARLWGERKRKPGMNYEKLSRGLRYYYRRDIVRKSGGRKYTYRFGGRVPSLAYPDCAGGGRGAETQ
The settings on record: protein: recombinant; tags: N-terminal GST; dsDNA, one strand shown. The essentials: as §1

The target of another test is T5, ELF3 (Homo sapiens, UniProt P78545 1-371).
T5 sequence: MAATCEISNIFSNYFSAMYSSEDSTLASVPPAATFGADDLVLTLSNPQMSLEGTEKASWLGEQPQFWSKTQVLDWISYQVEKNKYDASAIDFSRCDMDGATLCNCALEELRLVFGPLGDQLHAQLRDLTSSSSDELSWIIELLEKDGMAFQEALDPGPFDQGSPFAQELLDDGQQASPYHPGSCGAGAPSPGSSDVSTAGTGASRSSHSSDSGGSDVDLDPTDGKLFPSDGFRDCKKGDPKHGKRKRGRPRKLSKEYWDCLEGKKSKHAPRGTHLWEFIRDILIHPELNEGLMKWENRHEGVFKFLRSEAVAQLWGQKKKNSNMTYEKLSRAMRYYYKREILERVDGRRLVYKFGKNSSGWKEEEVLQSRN
As to conditions: protein: recombinant; tags: N-terminal GST; dsDNA, one strand shown. The essentials:
as §1

The target of another test is CRX (Homo sapiens, UniProt O43186 1-299). As to conditions: protein: recombinant; tags: N-terminal GST; dsDNA, one strand shown. The essentials:
as §1

In another test the target is ETV1 (Homo sapiens, UniProt P50549 1-477). The settings on record: protein: recombinant; tags: N-terminal GST; dsDNA, one strand shown. The gist of the method: as §1
ETV1, sequence (P50549 whole entry): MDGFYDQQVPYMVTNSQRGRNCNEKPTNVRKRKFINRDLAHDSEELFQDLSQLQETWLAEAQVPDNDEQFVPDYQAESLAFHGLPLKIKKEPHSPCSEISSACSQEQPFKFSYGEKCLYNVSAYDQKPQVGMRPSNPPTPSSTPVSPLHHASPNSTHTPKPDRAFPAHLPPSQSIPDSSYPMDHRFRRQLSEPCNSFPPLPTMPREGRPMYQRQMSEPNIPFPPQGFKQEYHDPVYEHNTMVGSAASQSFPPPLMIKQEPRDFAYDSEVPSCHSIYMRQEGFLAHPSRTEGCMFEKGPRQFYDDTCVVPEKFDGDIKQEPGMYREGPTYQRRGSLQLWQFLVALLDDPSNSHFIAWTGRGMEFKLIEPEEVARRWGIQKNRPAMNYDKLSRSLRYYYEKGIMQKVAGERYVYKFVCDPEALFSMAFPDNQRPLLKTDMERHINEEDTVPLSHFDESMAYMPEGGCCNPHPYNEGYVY
Another test concerns the target T6, ERF (Homo sapiens, UniProt P50548 1-548).
T6 sequence: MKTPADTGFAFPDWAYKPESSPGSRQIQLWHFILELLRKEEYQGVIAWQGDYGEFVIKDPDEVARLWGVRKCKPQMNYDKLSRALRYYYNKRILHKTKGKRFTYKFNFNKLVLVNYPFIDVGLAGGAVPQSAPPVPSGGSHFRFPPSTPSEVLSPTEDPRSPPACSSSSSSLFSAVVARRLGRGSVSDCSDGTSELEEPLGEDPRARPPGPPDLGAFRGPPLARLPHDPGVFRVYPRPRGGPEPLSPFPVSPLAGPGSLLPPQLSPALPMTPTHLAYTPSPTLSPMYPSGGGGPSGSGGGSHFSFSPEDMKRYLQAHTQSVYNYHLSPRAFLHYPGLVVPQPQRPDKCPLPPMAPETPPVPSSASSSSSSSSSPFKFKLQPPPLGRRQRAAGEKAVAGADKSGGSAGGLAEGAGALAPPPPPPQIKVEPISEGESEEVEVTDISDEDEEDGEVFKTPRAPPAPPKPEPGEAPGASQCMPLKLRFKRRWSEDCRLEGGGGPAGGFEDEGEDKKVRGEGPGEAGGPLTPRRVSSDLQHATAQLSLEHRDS
As to conditions: protein: recombinant; tags: N-terminal GST; dsDNA, one strand shown. The essentials: as §1

For another test, the target named is T7, ETV3L (Homo sapiens, UniProt Q6ZN32 1-361).
T7 sequence: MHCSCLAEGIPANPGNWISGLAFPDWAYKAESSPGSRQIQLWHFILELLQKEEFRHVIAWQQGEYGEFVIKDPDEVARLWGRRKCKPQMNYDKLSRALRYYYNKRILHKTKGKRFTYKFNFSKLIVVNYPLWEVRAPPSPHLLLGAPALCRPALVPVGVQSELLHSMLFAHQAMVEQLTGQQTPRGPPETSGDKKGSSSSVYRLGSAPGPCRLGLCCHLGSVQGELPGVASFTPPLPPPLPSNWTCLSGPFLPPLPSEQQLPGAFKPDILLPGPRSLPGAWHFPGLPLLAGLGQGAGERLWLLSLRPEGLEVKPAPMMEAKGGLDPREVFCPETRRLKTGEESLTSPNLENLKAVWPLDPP
The settings on record: protein: recombinant; tags: N-terminal GST; dsDNA, one strand shown. The gist of the method:
as §1

A further test concerns the target T8, ETS2 (Homo sapiens, UniProt P15036 1-469).
T8 sequence: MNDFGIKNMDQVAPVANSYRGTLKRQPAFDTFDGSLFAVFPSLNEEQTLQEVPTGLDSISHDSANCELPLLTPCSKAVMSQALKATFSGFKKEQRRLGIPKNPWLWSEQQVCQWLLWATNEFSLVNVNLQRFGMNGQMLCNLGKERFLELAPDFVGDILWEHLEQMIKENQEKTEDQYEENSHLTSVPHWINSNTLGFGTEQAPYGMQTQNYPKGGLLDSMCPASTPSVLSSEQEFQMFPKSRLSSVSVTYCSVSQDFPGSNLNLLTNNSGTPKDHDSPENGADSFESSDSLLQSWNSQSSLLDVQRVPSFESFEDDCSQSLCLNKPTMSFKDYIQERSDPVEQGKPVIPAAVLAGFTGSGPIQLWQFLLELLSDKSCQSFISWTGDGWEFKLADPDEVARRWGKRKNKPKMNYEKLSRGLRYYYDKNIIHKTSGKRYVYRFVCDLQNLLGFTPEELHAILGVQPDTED
The settings on record: protein: recombinant; tags: N-terminal GST; dsDNA, one strand shown. The essentials: as §1

A further test has as its target T9, SPDEF (Homo sapiens, UniProt O95238 1-335).
T9 sequence: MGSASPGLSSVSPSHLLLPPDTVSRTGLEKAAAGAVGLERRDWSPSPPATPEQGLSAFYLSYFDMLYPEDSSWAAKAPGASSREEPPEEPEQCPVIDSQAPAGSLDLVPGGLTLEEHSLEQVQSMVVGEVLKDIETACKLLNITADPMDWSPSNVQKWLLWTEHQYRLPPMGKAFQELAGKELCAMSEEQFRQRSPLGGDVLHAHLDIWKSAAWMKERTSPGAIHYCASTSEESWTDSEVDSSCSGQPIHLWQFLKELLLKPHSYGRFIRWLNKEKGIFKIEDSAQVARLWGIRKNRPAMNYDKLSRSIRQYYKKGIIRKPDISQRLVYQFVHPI
As to conditions: protein: recombinant; tags: N-terminal GST; dsDNA, one strand shown. The essentials:
as §1

The target in another test is T10, ETV7 (Homo sapiens, UniProt Q9Y603 1-341).
T10 sequence: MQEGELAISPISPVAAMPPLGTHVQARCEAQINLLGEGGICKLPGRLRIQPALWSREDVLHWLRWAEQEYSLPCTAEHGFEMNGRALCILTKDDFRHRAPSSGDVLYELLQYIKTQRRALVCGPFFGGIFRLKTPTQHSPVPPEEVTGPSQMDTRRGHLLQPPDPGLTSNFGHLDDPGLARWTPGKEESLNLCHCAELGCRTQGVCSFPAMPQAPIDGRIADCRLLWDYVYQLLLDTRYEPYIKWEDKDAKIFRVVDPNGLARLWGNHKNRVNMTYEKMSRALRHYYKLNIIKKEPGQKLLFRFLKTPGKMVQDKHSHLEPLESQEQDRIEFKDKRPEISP
The settings on record: protein: recombinant; tags: N-terminal GST; dsDNA, one strand shown. The gist of the method: as §1

A further test deals with T11, ELF5 (Homo sapiens, UniProt Q9UKW6-2 1-255).
T11 sequence: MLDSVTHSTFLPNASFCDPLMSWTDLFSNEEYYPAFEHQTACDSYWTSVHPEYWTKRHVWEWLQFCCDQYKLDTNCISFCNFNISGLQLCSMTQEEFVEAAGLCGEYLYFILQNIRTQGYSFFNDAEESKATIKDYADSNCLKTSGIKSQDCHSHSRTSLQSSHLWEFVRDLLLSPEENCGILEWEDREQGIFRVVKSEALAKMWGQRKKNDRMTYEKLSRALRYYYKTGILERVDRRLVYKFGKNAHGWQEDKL
As to conditions: protein: recombinant; tags: N-terminal GST; dsDNA, one strand shown. The essentials: as §1

The target in the next test is T12, ETV3 (Homo sapiens, UniProt P41162-2 1-143).
T12 sequence: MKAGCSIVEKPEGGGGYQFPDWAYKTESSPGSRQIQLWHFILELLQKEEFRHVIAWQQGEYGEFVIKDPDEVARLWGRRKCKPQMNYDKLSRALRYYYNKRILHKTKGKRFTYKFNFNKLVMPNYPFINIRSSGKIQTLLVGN
As to conditions: protein: recombinant; tags: N-terminal GST; dsDNA, one strand shown. The essentials:
as §1

Another test addresses ETV6 (Homo sapiens, UniProt P41212 1-452). The settings on record: protein: recombinant; tags: N-terminal GST; dsDNA, one strand shown. The gist of the method:
as §1

ETV6, sequence (P41212 whole entry): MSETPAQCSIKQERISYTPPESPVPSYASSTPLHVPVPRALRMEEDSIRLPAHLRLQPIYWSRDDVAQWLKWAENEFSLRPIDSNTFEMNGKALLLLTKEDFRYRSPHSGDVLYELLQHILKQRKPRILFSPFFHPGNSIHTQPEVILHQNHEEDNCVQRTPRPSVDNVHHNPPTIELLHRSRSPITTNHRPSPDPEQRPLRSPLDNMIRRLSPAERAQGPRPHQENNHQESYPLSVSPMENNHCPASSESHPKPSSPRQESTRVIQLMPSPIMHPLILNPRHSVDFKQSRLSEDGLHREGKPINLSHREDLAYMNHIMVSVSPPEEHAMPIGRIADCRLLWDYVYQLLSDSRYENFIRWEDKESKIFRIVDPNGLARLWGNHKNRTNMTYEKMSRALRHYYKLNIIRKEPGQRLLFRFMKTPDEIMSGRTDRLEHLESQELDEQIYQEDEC
CRX, sequence (O43186 whole entry): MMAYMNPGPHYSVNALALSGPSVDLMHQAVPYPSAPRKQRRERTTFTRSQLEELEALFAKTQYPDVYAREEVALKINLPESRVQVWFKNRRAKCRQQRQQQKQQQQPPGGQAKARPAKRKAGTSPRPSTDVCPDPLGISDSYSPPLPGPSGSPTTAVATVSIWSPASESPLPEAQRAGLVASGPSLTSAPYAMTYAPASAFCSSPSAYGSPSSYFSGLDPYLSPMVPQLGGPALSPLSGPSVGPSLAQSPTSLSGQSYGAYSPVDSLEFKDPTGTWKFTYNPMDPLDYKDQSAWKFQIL
ELF4, sequence (Q99607 whole entry): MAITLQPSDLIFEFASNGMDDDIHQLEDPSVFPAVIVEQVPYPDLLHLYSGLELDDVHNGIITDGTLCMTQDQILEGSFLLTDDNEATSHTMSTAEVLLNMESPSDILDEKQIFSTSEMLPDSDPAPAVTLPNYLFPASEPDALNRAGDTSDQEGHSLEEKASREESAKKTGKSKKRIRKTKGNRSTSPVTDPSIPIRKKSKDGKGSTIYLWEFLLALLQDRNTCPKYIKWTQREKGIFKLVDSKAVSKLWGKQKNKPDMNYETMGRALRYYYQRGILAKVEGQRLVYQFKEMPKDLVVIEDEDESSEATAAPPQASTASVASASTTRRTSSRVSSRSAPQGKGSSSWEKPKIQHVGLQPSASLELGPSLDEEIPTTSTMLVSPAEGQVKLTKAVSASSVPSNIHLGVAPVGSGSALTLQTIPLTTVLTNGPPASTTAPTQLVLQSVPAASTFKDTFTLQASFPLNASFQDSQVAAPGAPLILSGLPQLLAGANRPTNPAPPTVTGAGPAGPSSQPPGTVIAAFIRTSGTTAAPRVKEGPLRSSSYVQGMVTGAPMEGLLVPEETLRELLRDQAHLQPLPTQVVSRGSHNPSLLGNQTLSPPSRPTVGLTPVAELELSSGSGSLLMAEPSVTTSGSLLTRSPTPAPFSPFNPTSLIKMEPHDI

Turning to CCACTT, the binding signal with FEV is 2.3 fold enrichment (6-mer frequency, TF over GST control); in the test with ETV5, 1.99 fold enrichment (6-mer frequency, TF over GST control); with HSF1 it was 1.25 fold enrichment (6-mer frequency, TF over GST control); with SPIC, 1.63 fold enrichment (6-mer frequency, TF over GST control); with ELF4, 1.98 fold enrichment (6-mer frequency, TF over GST control); with ELK4, 1.77 fold enrichment (6-mer frequency, TF over GST control). The binding signal is 1.91 fold enrichment (6-mer frequency, TF over GST control) with ETV2; 1.59 fold enrichment (6-mer frequency, TF over GST control) in the test with ELF3; 1.36 fold enrichment (6-mer frequency, TF over GST control) with CRX; 1.95 fold enrichment (6-mer frequency, TF over GST control) with ETV1; 1.9 fold enrichment (6-mer frequency, TF over GST control) in the test with ERF; 1.79 fold enrichment (6-mer frequency, TF over GST control) with ETV3L. Further, the binding signal is 1.84 fold enrichment (6-mer frequency, TF over GST control) with ETS2; 1.69 fold enrichment (6-mer frequency, TF over GST control) with SPDEF; 1.78 fold enrichment (6-mer frequency, TF over GST control) with ETV7; 1.89 fold enrichment (6-mer frequency, TF over GST control) with ELF5; 1.97 fold enrichment (6-mer frequency, TF over GST control) in the test with ETV3; 1.85 fold enrichment (6-mer frequency, TF over GST control) with ETV6.
